Autofluor counter: counter-screen for toxin protease inhibitors: compound fluorescence; hit rate 3.1% among 360,000; AID 624483; fluorescence intensity (no concentration beside the values); compound autofluorescence counterscreen, microsphere flow cytometry; stronger effect = higher value; in the data active means fluorescence intensity above about 16000; inconclusive means no clear call, values can overlap the other calls
Anthrax LF inh2: Bacillus anthracis LF protease inhibitors, primary screen, biochemical, multiplex microsphere, MLPCN library. Lethal factor (Bacillus anthracis), P15917. multiplex microsphere protease cleavage assay. inhibition, % at 10 µM. hit rate 0.12% among 360,000; further: plate controls were buffer without enzyme for full effect and enzyme alone for no effect
BoNT-A LC inh2: BoNT/A light chain protease inhibitors, primary screen, biochemical, flow cytometry, MLPCN library. AID 588499, 2011. inhibition, % at 10 µM. Botulinum neurotoxin type A light chain protease (Clostridium botulinum A str. ATCC 3502). hit rate 0.17% among 360,000. multiplex microsphere protease substrate cleavage; further: plate controls were buffer without enzyme for full effect and enzyme alone for no effect
BoNT F protease: BoNT/F light chain protease inhibitors, primary screen, biochemical, flow cytometry, MLPCN library | hit rate 0.22% among 360,000 | inhibition, % at 10 µM | Botulinum neurotoxin type F light chain protease (Clostridium botulinum) | AID 588497, 2011 | Multiplex microsphere protease cleavage assay; in the data active means inhibition above about 35%, passing the limit was not always enough; inconclusive means no clear call, values can overlap the other calls; further: plate controls were buffer without enzyme for full effect and enzyme alone for no effect
MazF activator: activators of E. coli MazEF toxin-antitoxin RNase, primary screen, biochemical, fluorescence, uHTS; FAM/BHQ RNA-DNA oligo cleavage fluorescence, 5 h; activation, % at 20 µM; hit rate 0.32% among 350,000; in the data active means activation above about 50%
Target sequence (P0AE70 whole entry, looked up): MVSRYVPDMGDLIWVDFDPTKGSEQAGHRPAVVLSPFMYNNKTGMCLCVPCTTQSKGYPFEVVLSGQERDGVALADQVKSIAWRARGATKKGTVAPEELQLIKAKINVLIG
* = called active by the depositor; u = inconclusive; x = not tested or not shown; + = active, no number. This is a sample that favours compounds with a hit; in the whole collection about 3.6% have one here. Unless noted, no stated cut-off is given here; in the data, active means inhibition above about 30%; inconclusive means no clear call, values can overlap the other calls; inactive means below that.

SMILES	Autofluor counter	Anthrax LF inh2	BoNT-A LC inh2	BoNT F protease	MazF activator
CCC(CO)NC(=O)c1cc2c(s1)CCC2 (stereo not given)	3242	0	1	-4	-3
COc1ccc(S(=O)(=O)Nc2cc(C(=O)NCCCOC(C)C)ccc2N2CCOCC2)cc1	4254	-1	-1	0	3
CC1(CCC#N)N=C(SCCC#N)N(c2ccccc2)C1=O (stereo not given)	23294*	-1	u	-2	7
CCn1c(=O)cc(OCC(=O)NCCc2cccc(C)c2)c2ccccc21	2426	-1	0	-2	0
COc1cccc2cc(C(C)=O)c(=O)oc12	19894*	1	-1	-1	-1
COc1ccc(-c2csc(C(C)(O)c3ccc(F)c(F)c3)n2)cc1OC (stereo not given)	3237	5	0	-3	x
COCCNC(=O)c1ccc2c(c1)CCN2S(C)(=O)=O	u	0	0	5	6
O=C(O)c1ccc(Sc2nnc(-c3cccc(Br)c3)o2)c([N+](=O)[O-])c1	22792*	-3	u	-3	-1
Cc1ccc(CSCCNC(=O)CSCc2ccc([N+](=O)[O-])cc2)cc1	20785*	-3	0	-3	-9
O=C(Nc1cccc2ccccc12)N1CC=C(c2ccccc2)CC1	4321	-2	0	-13	78*
CCOc1ccccc1CNC(=O)C1CCCN(c2nnc(C)c3c(C)n(-c4ccccc4)nc23)C1 (stereo not given)	19018*	2	-8	14	14
CCOC(=O)C1CCN(C(=S)Nc2cc(OC)c(OC)cc2C(=O)OC)CC1	20685*	1	0	1	5
N#Cc1ccc(NC(=O)COC(=O)CCc2nc3ccccc3c(=O)[nH]2)cc1	26617*	-15	-26	-127	-3
O=C(O)c1ccc(S(=O)(=O)c2ccc3c(c2)C(=O)N(NC(=O)c2cccnc2)C3=O)cc1	4525	4	0	-5	0
CNc1nc(SCc2ccccc2)nc(N2CCOCC2)n1	11491	-3	-1	-9	-5
CCOC(=O)c1nnn(-c2nonc2N)c1CN1CCc2ccccc2C1	20264*	-14	5	4	6
O=C(Nc1ccc([N+](=O)[O-])cc1)Nc1cnccn1	5964	3	0	-3	10
CS(=O)(=O)N1CCN(C(=O)c2ccc(Br)s2)CC1	20324*	-1	1	2	-1
O=C(OCC(=O)N1CCc2ccccc21)c1ccncc1	5873	6	1	-2	-3
CCOC(=O)CSc1nc2cc(C)ccc2cc1C#N	3896	-1	1	7	628*
COCCNc1nc2c(c(=O)n(Cc3cccc(Cl)c3)c(=O)n2C)n1C	5111	-2	-2	7	4
COc1ccc(CNC(=O)C(C#N)c2nc3ccccc3nc2N2CCCC2)cc1 (stereo not given)	2682	3	1	-4	+
Cc1ccc(C2C(=O)N(C3CCCC3)CC(=O)N2C2CCCCC2)cc1 (stereo not given)	18594*	-4	2	0	1
CCOc1ncccc1C(=O)OCC(=O)Nc1cc(C(C)(C)C)ccc1OC	u	-3	-3	-4	-5
Cc1cc(NC(=O)Cn2nnc3sc4c(c3c2=O)CCC(C(C)(C)C)C4)no1 (stereo not given)	24311*	0	u	-4	-5
SMILES	Autofluor counter	Anthrax LF inh2	BoNT-A LC inh2	BoNT F protease	MazF activator
Cc1cccc(N2CCN(S(=O)(=O)c3ccc4c(c3)CCN4C(=O)CCC(=O)O)CC2)c1C	24315*	-2	-2	-1	-16
O=C(NCC1CCCCC1)c1cc(-c2cc(F)ccc2OCC2CCCO2)n[nH]1 (stereo not given)	3066	-7	0	-3	x
O=C(C1CCCN(c2ncccn2)C1)N1CCc2ccccc21 (stereo not given)	17813*	-4	-5	-8	1
Cc1ccccc1NC(=O)Cn1nc(-c2ccccc2)nc1-c1ccccc1	16150*	0	1	1	-31
CC(CCc1ccccc1)NC(=O)Cc1ccc(Br)cc1 (stereo not given)	2915	-13	1	9	-5
CC(C)(C)CC(C)(C)NC(=S)Nc1ccc2nc(-c3ccccn3)c(-c3ccccn3)nc2c1	6947	18	42*	18	-24
CCn1c(SCC(=O)N2CCCCC2)nnc1-c1ccc(S(=O)(=O)N2CCN(C)CC2)cc1	16315*	0	1	3	11
CCOC(=O)CN1C(=O)C(CC)Oc2ccccc21 (stereo not given)	24132*	-1	-2	-4	1
O=C(N/N=C/c1ccc(Cl)cc1Cl)c1ccc2nc[nH]c2c1	5418	-2	0	4	-29
COC(=O)Nc1ccc(NC(C)=O)cc1	23186*	-1	-1	-1	1
CCc1ccccc1NC(=O)C1=CN2CCS(=O)(=O)N=C2C=C1	5750	-4	-1	-8	-3
CCN1C(=O)[C@@H]2[C@@H](c3ccc(-c4ccc(F)cc4)c(OC)c3)N3CCC[C@@]3(C(=O)OC)[C@@H]2C1=O	3876	1	-1	-11	3
Cc1ccc(CNC(=O)CC(C)S(=O)(=O)c2ccc3c(c2)NC(=O)CS3)o1 (stereo not given)	4867	0	-1	-4	-1
COc1cc(OC)c(CNC2CCCCCC2)cc1Br	3245	-5	-1	3	9
Cc1ccc(S(=O)(=O)NN=C2CCC(C(C)(C)C)CC2)cc1[N+](=O)[O-] (stereo not given)	1901	0	1	-3	115*
CCOc1ccc(N(Cc2cc3ccc(C)cc3[nH]c2=O)S(=O)(=O)c2ccccc2)cc1	4345	-2	2	-2	-9
CCN(CC(=O)N1CCN(Cc2ccccc2)CC1)S(=O)(=O)c1ccc(C)cc1	u	1	0	-13	4
NS(=O)(=O)c1ccc(-c2ccc(/C=C3\SC(=S)N(C4CCS(=O)(=O)C4)C3=O)o2)cc1 (stereo not given)	4298	46*	65*	19	-35
Cc1cc(C)n2nc(C(=O)NCCc3ccccc3)nc2n1	4795	2	2	8	0
CC(=O)Nc1ccc(S(=O)(=O)NC(C)c2ccccc2)cc1 (stereo not given)	3093	-24	1	u	12
Cc1ccc(C)c(NC(=O)CSc2nnc(C)c(=O)n2N)c1	2733	-1	-1	2	3
Cc1cc(Br)c2c(c1)/C(=C/C(=O)c1cccs1)C(=O)N2	5134	-2	-1	-1	16
Cc1cc2nc3c(=O)[nH]c(=S)[nH]c3nc2cc1NC(=O)C(F)(F)F	4037	-2	-5	-17	+
Cc1cc(-n2ccnc2)n2c(nc3ccccc32)c1C#N	6539	2	1	-1	1
Cc1ccc(/C=C2\SC(=S)N(CCC(=O)Nc3cccnc3)C2=O)cc1	5183	-1	0	4	82*
CCn1c(Sc2ccc([N+](=O)[O-])cn2)nnc1-c1ccco1	2279	-2	0	2	-1

Screening results from PubChem.
